# Source: PubChem (National Center for Advancing Translational Sciences (NCATS))
# IkB signaling = inhibitors of IkB signaling in ABC-DLBCL cells. ABC-DLBCL IkBa-CBG/CBR dual luciferase ratio, 4 h; response scale: scaled: untreated 0%, proteasome inhibitor 100%. Potency, µM (titrated, usually from 57.1 µM), inactives show at the highest dose IkBa stabilization activation. 110,000 compounds, 0.04% hits; active = well fitted curve in the direction sought with a large enough effect in the signal ratio, not every such curve was filed as active; inconclusive = small, poorly fitted or top-dose-only effect, or a change in a side signal; the % refers to the signal ratio;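 note: the direction sought is a rising ratio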
#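 In this assay, an IκBα–CBG68 fusion accumulates when IKK-driven degradation is blocked; native CBR normalizes for cell number. OCI-Ly3 cells were treated 4 h with compound and doxycycline, then green and red light read after Chroma-Glo addition.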
# Peg3 imprint = inducers of genomic imprint erasure in mouse ES cells; 110,000 compounds, 0.02% hits; Potency, µM (top dose mostly 60.7 µM), without a hit: at the top dose activity change, positive = activation, usual class: activators; mouse ES Peg3-LacZ reporter, beta-gal luminescence, 40 h
#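 Gelatin-coated wells received 300 freshly trypsinized female ES cells with a Peg3LacZ-Neo reporter on the maternal allele, then incubated 40 hours at 37C. BetaGlo was added for 5 minutes at room temperature before a single luminescence read.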
# p53ts 39C tox = cytotoxicity in p53ts cells at nonpermissive temperature. 130,000 compounds, 1.5% hits. AID 902. H1299-p53A138V viability at 39C, ATP luminescence, 24 h. Potency, µM (top dose mostly 46.1 µM), without a hit: at the highest dose activity change, negative = cell killing, usual class: cytotoxic; note: % is set by controls: 0 for no effect and ±100 for the full control effect; nearly all actives have a fitted effect of over 55% in size
# p53ts 32C kill = kills p53ts cells at the permissive temperature | H1299-p53A138V at 32C, ATP luminescence viability, 24 h | Potency, µM (doses to about 46.1 µM), without a hit: at the top dose activity change, negative = cytotoxicity, usual class: cytotoxic | 130,000 compounds, 0.93% hits | AID 924;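 note: 0% = DMSO and -100% = full killing by reference compound; nearly all actives have a fitted effect of over 55% in size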
#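 ATP-content luminescence (ATPlite) read-out after 24 h compound exposure at 32C in H1299-p53A138V cells (600/well). Tested up to 46 uM. Normalized to DMSO (0%) and 100 uM tamoxifen (100% killing); Hill-fit AC50.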
# CRE Fsk mod = alters forskolin-stimulated CRE reporter signaling in CHO cells | CHO CRE-bla reporter (cAMP response element driving beta-lactamase), forskolin EC10, beta-lactamase ratio | Potency, µM (highest dose often 38.2 µM), inactives show at the highest dose activity change, negative = inhibition, most hits filed as activators | 71,000 compounds, 2.5% hits | AID 662; active = well fitted activation curve with a large enough effect in the signal ratio, with a control signal flat, not every such curve was filed as active; inconclusive = small, poorly fitted or top-dose-only effect, or effect the other way, or a change in a side signal; the % refers to the signal ratio; note: % of control where 0% means no effect
#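 Using CellSensor CRE-bla CHO cells in Opti-MEM with 0.5% dialyzed FBS, compounds were titrated with EC10 NKH 477 for 3 h at 37 °C. CCF4 ratio (460/530 nm) gave %Activity; AC50 derived.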
# Active calls of the source: *; ? = inconclusive; . = no result shown; [ ] = remark or other dose. Compounds with a hit are over-represented: about 3% of the library has one in this group of screens. Unless noted, calls come from the whole dose curve; as a rule, active = well fitted curve in the direction sought with a large enough effect; inconclusive = small, poorly fitted or top-dose-only effect, or another doubt; inactive = no such curve, though single readings can be large; an effect the other way counts as inactive or inconclusive. Potency is the fitted concentration of half-maximal effect.
SMILES,IkB signaling,Peg3 imprint,p53ts 39C tox,p53ts 32C kill,CRE Fsk mod
CCc1ccccc1NC(=O)c1nnn(Cc2ccc(Cl)cc2)c1N,-1.1%,17.3%[10.9 µM],-5.0%,-10.0%,.
CSCCOC(=O)c1[nH]c2c(c1C)C(=O)CC(c1ccco1)C2 (centres undefined),?,-26.3%,-16.5%,3.3%,7.94µM*
Cc1cc2nc(-c3ccc(NC(=O)C(C)C)cc3)oc2cc1C,-4.3%,-30.3%,-6.4%,10.3%,3.0%
CCS(=O)(=O)c1ncc(Cl)c(C(=O)Nc2c(C(=O)Nc3cccc(C)c3)oc3ccccc23)n1,?,-37.4%[10.9 µM],20µM*,?,.
COCCN(CCOC)c1nc(C)nc2c1nc(-c1ccccc1)n2CCN(C)C,.,-10.0%,-0.9%,-6.2%,?
Cc1cc2n(n1)C(c1ccccc1)Nc1ccccc1-2 (centres undefined),-1.8%,-7.6%,-6.6%,1.2%,21.4%
CCOc1ccc(CCNC(=O)c2sc3ncccc3c2-n2cccc2)cc1OCC,?,19.0%[10.9 µM],-14.3%,3.9%,.
O=C(Nc1ccc(-c2cc(C(F)(F)F)nn2-c2ccccc2)cc1)c1cccc(F)c1,?,-11.4%[10.9 µM],-23.9%,4.9%,.
Cc1cc(-n2c(=O)c(C#N)cc3c(=O)n4cccc(C)c4nc32)no1,3.1%,3.9%,4.6%,-4.5%,3.16µM*
COc1ccc(-c2nnc(Nc3nc4c(OC)cccc4s3)o2)cc1,?,-18.8%,12.6µM*,?,12.6µM*
Cc1ccc(NC(=O)c2cnn3c(C(F)F)cc(-c4ccccc4)nc23)cc1F,0.0%,-5.3%[10.9 µM],7.9%,-4.3%,.
Cc1ccc(CNC(=O)c2c(Nc3c(C)cccc3C)sc(C(=O)c3ccccc3)c2N)cc1,?,-8.5%[10.9 µM],?,-19.1%,.
CCOC(=O)c1[nH]c(C)c(CCC(=O)N2CCN(c3cc(Cl)ccc3C)CC2)c1C,?,2.3%[10.9 µM],5.1%,37.2%,.
CCOC(=O)c1cnc2ccc(C(=O)OC)cc2c1Nc1ccc(N2CCOCC2)cc1,2.4%,-17.0%[10.9 µM],12.6µM*,?,.
Cn1c(=O)[nH]c(=O)c2c1nc(Br)n2CCOc1ccccc1,1.5%,-9.1%,-24.2%,-20.7%,3.16µM*
COc1ncc2nc(-c3cccs3)c(=O)n(Cc3ccc(F)cc3)c2n1,-2.7%[11.4 µM],-5.6%,-15.2%,-15.4%,?
O=C(OCC(=O)N1CCCCCC1)c1n[nH]c(=O)c2ccccc12,0.0%,-14.0%,-1.9%,-3.0%,?
CCS(=O)(=O)c1ncc(Cl)c(C(=O)Nc2ccccc2)n1,?,-38.2%[10.9 µM],3.98µM*,?,.
COc1cccc(OCc2nc3ccccc3n2Cc2ccccc2C)c1,?,-7.4%[10.9 µM],?,6.1%,.
CCCc1cc(C(N)=O)c(NC(=O)c2ccoc2C)s1,0.6%,-21.1%,-10.1%,4.5%,10µM*
CCCn1c(C)nc2c(N(CCN(C)C)Cc3ccccc3)nc(C)nc21,.,-13.8%,-4.4%,-4.5%,12.6µM*
Cc1nc2c(-c3ccccc3)c(C)nn2c(N)c1-c1ccccc1,.,.,?,11.2µM*,.
O=c1c2oc3ccccc3c2n(Cc2cccc(F)c2)c(=O)n1Cc1ccco1,2.1%,-5.0%[10.9 µM],-8.9%,4.6%,.
O=C(Nc1ccc2c(c1)OCO2)C1CCN(S(=O)(=O)c2cccs2)CC1,0.1%,-18.3%,-12.4%,6.2%,3.16µM*
COc1cccc(NC(=O)c2oc3ccccc3c2NC(=O)c2ccccc2C)c1,?,?,-5.8%,-0.9%,.
SMILES,IkB signaling,Peg3 imprint,p53ts 39C tox,p53ts 32C kill,CRE Fsk mod
Cc1ccc(Cn2c(=O)n(-c3cc(C)cc(C)c3)c(=O)c3oc4ccccc4c32)cc1,?,-15.0%[10.9 µM],-9.6%,6.1%,.
CCOc1ccc(CNC(=O)c2cccn2-c2nnc(N3CCCCC3)s2)cc1OC,0.6%,2.2%[10.9 µM],-13.1%,3.2%,.
CCCCCCC1C(C#N)=C(N)OC2=C1C(=O)CCC2 (centres undefined),5.5%,-15.4%,15.8µM*,12.6µM*,?
CCCCOc1ncnc2c1[nH]c1ccc(F)cc12,-0.4%,-15.3%,-10.7%,-15.6%,1µM*
O=C(CCS(=O)(=O)c1nc(-c2ccc3c(c2)OCO3)cc(C(F)(F)F)n1)Nc1ccccc1C(F)(F)F,-3.4%,3.6%[10.9 µM],7.94µM*,?,.
COc1ccccc1CCn1c(=O)c(-c2cccc(F)c2)nc2cncnc21,1.5%[11.4 µM],?,-3.7%,-1.3%,?
O=c1/c(=C\c2ccc3c(c2)OCO3)sc2n1CCCN=2,?,-81.0%,12.6µM*,12.6µM*,2.0%
CCN(CC)c1ccc2cc(NC(=O)CCC(=O)O)c(=O)oc2c1,?,-14.0%,12.6µM*,?,?
O=C(O)CSc1nnc(-c2ccco2)o1,0.0%,7.4%,8.8%,4.4%,-5.3%
COc1ncc2nc(-c3ccccc3)c(=O)n(CCc3ccccc3)c2n1,-0.3%[11.4 µM],6.5%,-6.3%,10.0%,12.6µM*
Cc1ccc(NC(=O)NCC2CCN(Cc3cccc(Cl)c3)CC2)cc1Cl,?,-18.8%[10.9 µM],15.8µM*,-18.2%,.
COc1ccc(CNC(=O)CCc2c(C)nn(-c3ccc(N4CCCC4)nn3)c2C)c(OC)c1,0.3%,-5.4%[10.9 µM],-3.7%,-1.7%,.
CC(=O)c1cccc(NC(=O)c2ccc3nc(C(C)C)oc3c2)c1,?,-14.4%[10.9 µM],-17.3%,-0.7%,.
CC1CCC2C(C1)c1sc(=O)[nH]c1SC2(C)C (centres undefined),0.6%,-8.9%,8.1%,7.6%,10µM*
Cc1cc(NC(=O)c2ccc3c(c2)OCO3)no1,1.3%,-77.6%,12.6µM*,10µM*,-13.0%
O=C1CC(c2ccccc2)Cc2nc(NCc3ccco3)ncc21 (centres undefined),7.7%,-62.4%,7.94µM*,6.31µM*,?
Oc1c(I)cc(Cl)c2cccnc12,?,-31.3%,7.94µM*,?,?
Cc1ccc(Cc2nc3ccccc3nc2SCC(=O)N2CCCCC2C)cc1 (centres undefined),?,-6.5%[10.9 µM],-0.2%,19.6%,.
CN1CCN(c2nc(-c3cccc(NS(C)(=O)=O)c3)nc3ccccc23)CC1,-1.7%[11.4 µM],-12.1%,-9.2%,-11.7%,?
Cc1ccc(CNC(=O)c2ccc(Cn3c(SCc4ccc(F)cc4)nc4cccnc43)cc2)o1,?,-16.0%[10.9 µM],20µM*,?,.
C/C=C/Cn1c(Br)nc2c1c(=O)[nH]c(=O)n2C,1.2%,-3.3%,-10.8%,7.6%,?
COc1ccc(C(=O)c2c[nH]c3ccccc23)cc1,0.0%,-26.0%,10µM*,7.94µM*,?
CCOC(=O)Cc1nnc(NC(=O)C(CC)Sc2nnc3c4ccccc4n(C)c3n2)s1 (centres undefined),1.1%,-13.9%,8.8%,3.1%,12.6µM*
Cn1c(=O)[nH]c(=O)c2c1nc(N1CCCCC1)n2CCCSc1nc2ccccc2s1,0.1%,-9.4%,26.1%,-21.5%,2.51µM*
